# Bioassay records from PubChem BioAssay.
# Rows were chosen to be rich in hits. Some 4.7% of all compounds tested hit in one or more screens of this group.
# TRHR agonist-1: agonists of human TRH receptor. AID 493084. TRHR cells, calcium flux fluo-8, FDSS agonist mode. activation, % at 2 µM. P34981. 0.18% of 360,000 active; also: 0% is about no effect
#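 In this calcium-flux screen, cells bearing human TRHR are dye-loaded with fluo-8, baselined for 10 cycles, then exposed to library compounds; positive kinetic calcium responses during the agonist phase mark hits, with TRH as control.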
# TRHR enhancer-1: allosterically enhances the human TRH receptor | P34981 | TRHR cells, fluo-8 calcium fluorescence, EC20 TRH enhancement | AID 493056 | 0.66% of 360,000 active | enhancement, % at 2 µM; in the data active = enhancement above about 30%; also: 0% is about no effect
#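 Enhancer read-out: after compound pinning and an initial kinetic agonist-mode read, an EC20 of TRH (10 nM final) was injected and fluo-8 calcium signal (Ex 480/Em 530) followed at 1 s/cycle for 100 cycles in TRHR-expressing cells.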
# D1 ag: activates the human D1 dopamine receptor; 1% of 360,000 active; AID 504660; P21728; HEK293 T-REx D1 cells, calcium flux, agonist mode; activation, % at 2 µM; also: 0% is about no effect
# Target sequence (P21728 whole entry, looked up): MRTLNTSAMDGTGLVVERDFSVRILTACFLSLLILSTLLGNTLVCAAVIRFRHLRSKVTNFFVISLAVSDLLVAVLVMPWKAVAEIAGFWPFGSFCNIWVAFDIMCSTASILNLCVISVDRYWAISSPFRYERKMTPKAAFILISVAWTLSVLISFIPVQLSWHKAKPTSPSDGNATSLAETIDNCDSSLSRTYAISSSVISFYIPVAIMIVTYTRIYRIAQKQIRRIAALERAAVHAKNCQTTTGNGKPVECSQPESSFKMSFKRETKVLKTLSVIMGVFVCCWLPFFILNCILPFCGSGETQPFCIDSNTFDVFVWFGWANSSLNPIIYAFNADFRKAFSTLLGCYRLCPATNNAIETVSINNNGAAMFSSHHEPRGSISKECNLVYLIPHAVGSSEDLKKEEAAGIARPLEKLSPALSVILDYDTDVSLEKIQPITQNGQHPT
#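 Agonism was scored from calcium flux recorded over 180 s (1 read/s) after pintool compound addition, following a 10-cycle baseline. Cells were inducible force-coupled HEK293 TREx D1, plated overnight at 30 C and loaded with no-wash calcium dye.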
# D1 potentiator: potentiators of human D1 dopamine receptor. P21728. HEK293 TREx D1 cells, calcium flux, dopamine EC20 potentiation. potentiation, % at 10 µM. 0.036% of 360,000 active. AID 504651; in the data active = potentiation above about 30%; also: 0% is about no effect
# D1 antagonist: antagonists of human D1 dopamine receptor | P21728 | activity change, negative = inhibition, % at 10 µM | 3.2% of 360,000 active | HEK293 TREx D1 cells, calcium flux, dopamine EC80; active compounds read low; in the data active = activity change below about -30%; also: % is scaled to controls: 0 for no effect and ±100 for the full control effect
#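 Using tetracycline-induced force-coupled D1 Hek293 cells and a calcium dye, signals were followed for 180 s after compound, then for 180 s after EC80 dopamine, to detect inhibitors.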
# TRHR enhancer-2: human TRH receptor allosteric enhancement confirmation; activity change, negative = inhibition, % at 46.1 µM; AID 493076; TRH receptor cell assay, enhancer confirmation qHTS; 970 tested, under 10 active; shares compounds with TRHR enhancer-1; active = well fitted curve in the direction sought with a large enough effect; inconclusive = small, poorly fitted or top-dose-only effect, or another doubt; inactive = no such curve, though single readings can be large; an effect the other way counts as inactive or inconclusive;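 also: compound effect scored on response to added TRH at EC20 of 10 nM; 0% is about no effect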
# TRHR agonist-2: confirmation of human TRH receptor agonists | Potency, µM (highest dose often 46.1 µM), for the others: at the top dose activation, most hits filed as activators | AID 493078 | shares compounds with TRHR enhancer-1 | TRHR-expressing cells, agonist activation read-out | 8% of 970 active; active = well fitted curve in the direction sought with a large enough effect; inconclusive = small, poorly fitted or top-dose-only effect, or another doubt; inactive = no such curve, though single readings can be large; an effect the other way counts as inactive or inconclusive; also: potency is read from the fitted curve at half-maximal effect; 0% is about no effect; nearly all actives have a fitted effect of over 75% in size
# Numbers without * were called inactive; ? = inconclusive; nt = no result shown. Rule as the data show it, unless noted: active = activation above about 30%; inactive = the rest.
SMILES,TRHR agonist-1,TRHR enhancer-1,D1 ag,D1 potentiator,D1 antagonist,TRHR enhancer-2,TRHR agonist-2
Cc1ccc(-n2ncc(C(=O)NCCCN3CCc4ccccc4C3)c2C2CCN(C(=O)OC(C)(C)C)CC2)cc1C,0,-10,2,1,12,nt,nt
O=C(c1cccc(S(=O)(=O)Nc2ccc(Br)cc2)c1)N1CCCC1,0,6,0,-6,-6,nt,nt
CCN(c1ccccc1)S(=O)(=O)c1ccc(NCC2COc3ccccc3O2)nc1 (stereo not drawn),-1,0,8,8,-10,nt,nt
O=C(Nc1nnc(SCc2ccc(F)cc2)s1)C1=COCCO1,1,43*,0,-5,-5,-2,2%
CC1CCCN(S(=O)(=O)c2ccc(NC(=O)CCN3C(=O)c4ccccc4C3=O)cc2)C1 (stereo not drawn),38*,-4,-1,0,4,-2,0%
Cc1cccc(S(=O)(=O)Nc2nc3ccccc3nc2Nc2ccc3c(c2)OCO3)c1,0,44*,20,-6,-11,-10,2%
COc1ccc(CN2CCC(C(=O)Nc3ccc(Oc4ccccc4)nc3)CC2)cc1F,2,72*,31*,-9,-24,-2,?
CC(C)(C)C(=O)CN1C(=O)NC(c2ccccc2)(c2ccccc2)C1=O,3,42*,1,8,2,-1,0%
COc1ccc(C(=O)NC2CC2)cc1OC1CCN(C(C)CSC)CC1 (stereo not drawn),26,2,3,-13,-22,-5,5%
CN1CCC(N(C)CC(O)c2ccccc2)CC1 (stereo not drawn),1,-1,0,-3,10,nt,nt
Cc1cc(C)cc(NC(=O)CSc2oc(-c3ccco3)nc2S(=O)(=O)c2ccc(Cl)cc2)c1,0,2,11,2,-12,nt,nt
Cc1[nH]n(-c2ccccc2)c(=O)c1C=NC1CCCCC1,0,44*,-2,-6,-6,-3,1%
Cc1cc(NC(=O)c2ccc(-c3ccc(F)c(Cl)c3)o2)no1,0,-3,2,-3,4,nt,nt
CCN(CC)CCN(C(=O)c1ccc2c(c1)CCCC2)c1nc2c(C)cccc2s1,38*,1,4,-1,22,-8,0%
C=CCn1c(C)cc(-c2csc(NC(=O)C3=COCCO3)n2)c1C,0,59*,2,-8,19,-9,0%
Cc1ccccc1NC(=O)c1ccc(S(=O)(=O)N(C)C)cc1,-1,45*,2,-1,-10,-4,-1%
COc1ccc(OC)c(NC(=O)c2cnn(-c3ccc(C)cc3)c2C2CCNCC2)c1,-1,17,0,4,12,nt,nt
CCCCn1nnnc1SCC(=O)Nc1ccc(N(C)C)cc1,0,54*,1,-4,15,-2,1%
Cc1ccc(NC(=S)N(CCCN2CCOCC2)Cc2ccco2)cc1C,1,-1,-1,0,8,nt,nt
Cc1cc(-n2c(SCc3ccccc3F)nc3n[nH]c(C)c3c2=N)ccc1Cl,1,54*,0,-6,-3,-11,1%
COc1ccc(S(=O)(=O)N2CCN(c3ccc4nnc(-c5ccccc5)n4n3)CC2)cc1,0,48*,1,0,-4,4,-1%
Cc1nn(-c2ccccc2)c(N2CCCC2)c1/C=N/NC(=O)c1ccccc1O,0,83*,3,-3,-6,-8,?
CCn1cc(CN2CCc3c([nH]c4ccccc34)C2c2cccc(O)c2)c(C)n1 (stereo not drawn),1,-3,2,-10,-8,nt,nt
O=C(NCc1ccc2c(c1)OCO2)c1cccc(S(=O)(=O)N2CCCCC2)c1,44*,-17,2,-4,-16,-9,2%
O=C(Nc1ncccc1O)c1c(O)c2ccccc2[nH]c1=O,27,-6,0,-3,15,5,-1%
SMILES,TRHR agonist-1,TRHR enhancer-1,D1 ag,D1 potentiator,D1 antagonist,TRHR enhancer-2,TRHR agonist-2
O=C(CO)N/N=C/c1ccccc1F,0,-6,3,4,4,nt,nt
NC(=O)c1ccc[n+]([C@H]2O[C@@H](COP(=O)([O-])OP(=O)(O)OC[C@H]3O[C@@H](n4cnc5c(N)ncnc54)[C@H](O)[C@@H]3O)[C@H](O)[C@@H]2O)c1,27,9,190*,23,20,-1,?
COc1ccccc1CNC(=O)C/C(C)=N/NC(=O)Cc1ccccc1,1,41*,2,4,-7,-4,1%
CCN(CC)c1ccc(/C=N/NC(=O)c2cccc(S(=O)(=O)N3CCOCC3)c2)c(O)c1,39*,-2,12,-4,-29,3,?
Cc1cccc(NC(=O)c2c(C)oc3ncn(CC(C)C)c(=O)c23)n1,0,-7,-1,5,0,nt,nt
CCC(=O)Nc1ccc2c(c1)Cc1cc(NC(=O)CC)ccc1-2,-1,-6,0,-9,-7,nt,nt
NC(=O)c1c(NC(=O)CN2CCCC2)sc2c1CCCC2,0,2,-3,1,-18,nt,nt
CCC(=O)c1c[nH]c(C(=O)N2CCN(c3ccccc3)CC2)c1,1,2,1,-1,-3,nt,nt
Cc1nc(N2CCCC2)ncc1C(=O)N1CCN(c2ccccc2F)CC1,-1,-2,5,-1,10,nt,nt
COc1cccc(/C=C2\SC(=S)N(C(C)C(=O)NC3C=CS(=O)(=O)C3)C2=O)c1 (stereo not drawn),0,50*,0,-3,-15,5,2%
O=C(CSc1ccc(-c2ccc(F)cc2)nn1)N1CCOCC1,0,50*,6,4,0,-5,1%
O=C(O)c1cc(-c2ccc(/C=C3/SC(=S)N(Cc4ccccc4)C3=O)o2)ccc1Cl,-1,14,7,-6,4,nt,nt
CC(SCc1ccccc1)C(=O)Nc1ccccc1F (stereo not drawn),0,56*,3,-5,-1,1,0%
COc1ccc(/C=C2\SC(=S)N(C(C)C(=O)NC3C=CS(=O)(=O)C3)C2=O)cc1 (stereo not drawn),0,-5,2,-10,-27,nt,nt
CC1CCCC1/C(=N/O)c1ccccc1 (stereo not drawn),0,-2,1,-4,0,nt,nt
O=C(O)/C=C/c1ccc(S(=O)(=O)NCc2ccco2)cc1,1,-4,5,-2,0,nt,nt
NS(=O)(=O)c1ccc(NC(=O)CSC2CCCCC2)cc1,0,45*,1,0,-15,-1,0%
O=C(Nc1ccc(Cl)cc1)c1ccc2c(c1)N(Cc1ccccc1)CCS2,1,1,0,-2,-9,nt,nt
N#Cc1ccccc1OCc1nnc(-c2ccccc2Br)o1,0,44*,0,4,19,-18,3%
COc1ccc(OC)c(NC(=O)C2Cc3ccccc3CN2S(=O)(=O)c2ccc(F)cc2)c1 (stereo not drawn),1,-8,2,0,-8,nt,nt
O=C(NCc1ccc2c(c1)OCO2)c1cc(COc2c(F)cccc2F)on1,-1,-2,14,-3,-13,nt,nt
